Values joined by “and” are separate entries in the source; they are usually repeats but may differ in a detail not shown here. Equal entries are not always repeated. Records with an inconclusive call do not appear. Active and inactive are the calls of the source. How the source made its calls: active means hit-call score of the fitted dose curve at least 0.9, where 1 is the maximum; inconclusive means response in the unintended direction; inactive means score below 0.9.
These compounds were tested against Nucleoli Translocation, AR (gene 367) (UniProt P10275) (assay: UPITT_HCI_U2OS_AR_TIF2_Nucleoli_Antagonist: University of Pittsburgh U2OS Androgen Receptor-Transcriptional Intermediary Factor 2 (AR-TIF2) Antagonism High Content Imaging Assay for Nucleoli Translocation (AID 2283997)).
Nucleoli Translocation, AR (gene 367), sequence (P10275 whole entry, looked up, the tested form may be a part): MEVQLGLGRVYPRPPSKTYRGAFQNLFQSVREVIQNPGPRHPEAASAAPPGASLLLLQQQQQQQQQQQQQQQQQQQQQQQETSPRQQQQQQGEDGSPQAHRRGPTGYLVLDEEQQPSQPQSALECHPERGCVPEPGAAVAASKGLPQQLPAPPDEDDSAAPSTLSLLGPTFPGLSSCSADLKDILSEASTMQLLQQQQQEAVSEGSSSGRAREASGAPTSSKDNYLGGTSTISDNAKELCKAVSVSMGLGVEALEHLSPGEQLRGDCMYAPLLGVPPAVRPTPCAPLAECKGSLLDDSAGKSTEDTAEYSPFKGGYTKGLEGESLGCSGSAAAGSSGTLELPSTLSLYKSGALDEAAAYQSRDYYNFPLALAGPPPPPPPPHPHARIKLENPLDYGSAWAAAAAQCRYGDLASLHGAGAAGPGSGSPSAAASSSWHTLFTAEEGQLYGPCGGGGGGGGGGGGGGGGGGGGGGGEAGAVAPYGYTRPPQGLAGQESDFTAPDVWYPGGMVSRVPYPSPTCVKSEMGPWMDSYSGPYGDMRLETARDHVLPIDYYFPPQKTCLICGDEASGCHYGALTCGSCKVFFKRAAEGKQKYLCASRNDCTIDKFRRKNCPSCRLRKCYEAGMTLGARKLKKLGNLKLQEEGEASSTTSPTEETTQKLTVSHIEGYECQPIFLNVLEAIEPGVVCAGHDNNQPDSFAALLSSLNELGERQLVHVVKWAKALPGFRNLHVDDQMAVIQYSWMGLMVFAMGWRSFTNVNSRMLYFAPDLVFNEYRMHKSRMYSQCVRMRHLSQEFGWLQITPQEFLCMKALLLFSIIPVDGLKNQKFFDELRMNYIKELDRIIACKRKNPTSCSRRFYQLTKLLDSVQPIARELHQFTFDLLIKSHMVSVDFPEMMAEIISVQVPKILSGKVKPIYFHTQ
Description: UPITT_AR_TIF2_PPIB is a cell-based, high-content imaging assay that uses U2OS, a human osteosarcoma cell line, expressing a human androgen receptor fused to red fluorescent protein and the coactivator TIF2 fused to green fluorescent protein. UPITT_HCI_U2OS_AR_TIF2_Nucleoli_Antagonist is one of four assay components measured from the UPITT_AR_TIF2_PPIB assay. It is designed to make measurements of red fluorescence localized in the nucleolar region of the cell nucleus as detected with high-content fluorescent imaging.Data from the assay component UPITT_HCI_U2OS_AR_TIF2_Nucleoli_Antagonist was analyzed into 1 assay endpoint. This assay endpoint, UPITT_HCI_U2OS_AR_TIF2_Nucleoli_Antagonist, was analyzed in the positive analysis fitting direction relative to DHT as the baseline of activity. Using a type of binding reporter, measures of receptor for loss-of-signal activity can be used to understand the binding at the pathway-level as it relates to the gene AR.
Daughter plates containing 2 uL of 10 mM compounds in DMSO were prepared and replicated from the 384-well Library of Pharmacologically Active Compounds (LOPAC) master plates using the Bravo outfitted with a 384-well transfer head. Aluminum adhesive plate seals were applied with an Abgene Seal-IT 100 (Rochester, NY) plate sealer, and the plates were stored at -20 C in a Matrical MatriMinistore (Spokane, WA) automated compound storage and retrieval system. For screening, LOPAC daughter plates were withdrawn from -20C storage, thawed to ambient temperature, centrifuged 1-2 min at 50 g, and the plate seals were removed before the transfer of 98 uL of serum-free tissue culture medium (SFM) into wells using the BioTek Microflo liquid handler (BioTek, Winooski, VT) to generate a 200 uM intermediate stock concentration of library compounds (2.0% DMSO). The diluted compounds were mixed by repeated aspiration and dispensation using a 384-well P30 dispensing head on the Evolution P3 (EP3) liquid handling platform (PerkinElmer, Waltham, MA) and then 5 uL of diluted compounds was transferred to the wells of assay plates. In the LOPAC screen, compounds were individually tested at a final concentration of 20 uM (0.2% DMSO). After the diluted compounds had been transferred from the daughter plates to the primary HCS assay plates, aluminum adhesive plate seals were applied and the diluted daughter plates were stored frozen at -20C. To confirm active compounds identified in the primary screen, we withdrew the LOPAC daughter plates containing the 200 uM intermediate concentration of library compounds (2.0% DMSO) from -20C storage, thawed them to ambient temperature, centrifuged them for 1-2 min at 50 g, and removed the plate seals. A work list was generated to direct the Multiprobe Janus liquid handling platform (PerkinElmer) to cherry pick 75 uL from the wells of the diluted daughter plates that were flagged active in the primary screen and to reformat these into a 384-well plate hit confirmation daughter plate. Five microliters of primary HCS active compounds was then transferred into triplicate wells of assay plates using a 384-well P30 dispensing head on the Evolution P3 (EP3) liquid handling platform (PerkinElmer). […] Daughter plates containing 2 uL of the serially diluted compounds in DMSO were prepared and replicated from the 384-well serial dilution master plates using the Bravo outfitted with a 384-well transfer head. Aluminum adhesive plate seals were applied and plates were stored at -20C. […] The ImageXpress Ultra (IXU) platform (Molecular Devices LLC, Sunnyvale, CA) and The ImageXpress Micro (IXM) platform were used for imaging.
`Cl/C=C\C[N+]12CN3CN(CN(C3)C1)C2` was tested, and the AC50 was 50 µM (active). `CN(CCCC(=O)c1cccnc1)N=O` was tested, and the outcome was “inactive”. With `CC(C)(c1ccc(OCC2CO2)cc1)c1ccc(OCC2CO2)cc1` (configuration not stated) the AC50 was 50 µM (active). For `CC12CC1(C)C(=O)N(c1cc(Cl)cc(Cl)c1)C2=O` (configuration not stated), the AC50 was 0.134 µM (active). With `COP(=S)(OC)Oc1ccc(Sc2ccc(OP(=S)(OC)OC)cc2)cc1` the outcome was “inactive”. For `COP(=O)(OC)O/C(=C\Cl)c1cc(Cl)c(Cl)cc1Cl`, the AC50 was 50 µM (active). For `C[C@H]1O[C@@H](O[C@H]2[C@@H](O)C[C@H](O[C@H]3[C@@H](O)C[C@H](O[C@H]4CC[C@@]5(C)[C@H](CC[C@@H]6[C@@H]5CC[C@]5(C)[C@@H](C7=CC(=O)OC7)CC[C@]65O)C4)O[C@@H]3C)O[C@@H]2C)C[C@H](O)[C@@H]1O`, the AC50 was 8.23 µM (active) and 5.95 µM (active). `C[C@H]1CCCC(=O)CCC/C=C/c2cc(O)cc(O)c2C(=O)O1` was tested, and the AC50 was 6.39 µM (active). With `O=[N+]([O-])c1ccc(O)c([N+](=O)[O-])c1` the outcome was “inactive”. With `COP(=S)(OC)Oc1cc(Cl)c(Cl)cc1Cl` the outcome was “inactive”. With `c1cc[c]([Hg][c]2ccccc2)cc1` the AC50 was 70.3 µM (active). `CC(C)c1cccc(C(C)C)c1O` was tested, and the outcome was “inactive”. With `CCOP(=S)(OCC)Oc1nc(Cl)c(Cl)cc1Cl` the AC50 was 50 µM (active). In the case of `O=c1[nH]c(=O)[nH]c(=O)[nH]1`, the outcome is reported as “inactive”. In the case of `COP(=O)(OC)OC`, the outcome is reported as “inactive”. `Cc1ccccc1C(=O)Nc1cccc(OC(C)C)c1` was tested, and the outcome was “inactive”. For `C=CCc1ccc(OC)cc1`, the outcome was “inactive”. `CCC1(c2ccc(N)cc2)CCC(=O)NC1=O` (configuration not stated) was tested, and the outcome was “inactive”. `ClC1(Cl)C2(Cl)C3(Cl)C4(Cl)C(Cl)(Cl)C5(Cl)C3(Cl)C1(Cl)C5(Cl)C24Cl` (configuration not stated) was tested, and the outcome was “inactive”. For `Cc1ccc2ccccc2c1C`, the outcome was “inactive”. `C=CC(=O)OCCCCCC(C)C` was tested, and the outcome was “inactive”. For `Clc1ccc(COC(Cn2ccnc2)c2ccc(Cl)cc2Cl)cc1` (configuration not stated), the AC50 was 10.1 µM (active). `CC(C)CCCCCCOC(=O)c1ccccc1C(=O)OCCCCCCC(C)C` was tested, and the outcome was “inactive”. `CCSC(C)CC1CC(=O)C(C(CC)=NOC/C=C/Cl)=C(O)C1` (configuration not stated) was tested, and the outcome was “inactive”. In the case of `CC(=O)[O][Hg][c]1ccccc1`, the AC50 is reported as 0.29 µM (active). For `O=C1C2(Cl)C3(Cl)C4(Cl)C(Cl)(Cl)C5(Cl)C3(Cl)C1(Cl)C5(Cl)C24Cl` (configuration not stated), the AC50 was 13.3 µM (active). For `CCC(=O)C(CC(C)N(C)C)(c1ccccc1)c1ccccc1` (configuration not stated), the outcome was “inactive”.
